The results in this text go back to PubChem BioAssay AID504782 (NMMLSC, 2011).

The other results are listed elsewhere or left out. A number with no mark means an inactive call. The source made the active and inactive calls.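 Rule for the calls: active = inhibition of aptamer binding above 40%, about triple the noise seen with nonglowing compounds, on plates passing quality control; inactive = the rest.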

For the assay, the target named is Beta-adrenergic receptor kinase 1 (Homo sapiens) (UniProt P25098). Briefly: GRK2 aptamer-displacing inhibitors, hit retest, confirmation, biochemical, cherry pick 2, bead flow cytometry (AID 504782).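 For inhibition of aptamer binding: negative values mostly come from compounds that fluoresce themselves.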 Particulars: bead-bound GRK2, FAM-aptamer displacement; at 10 µM, active compounds read high. A general note: Flow cytometry measures light scatter and fluorescence of single cells or particles in a stream.
Beta-adrenergic receptor kinase 1 (Homo sapiens), sequence (P25098 whole entry, looked up): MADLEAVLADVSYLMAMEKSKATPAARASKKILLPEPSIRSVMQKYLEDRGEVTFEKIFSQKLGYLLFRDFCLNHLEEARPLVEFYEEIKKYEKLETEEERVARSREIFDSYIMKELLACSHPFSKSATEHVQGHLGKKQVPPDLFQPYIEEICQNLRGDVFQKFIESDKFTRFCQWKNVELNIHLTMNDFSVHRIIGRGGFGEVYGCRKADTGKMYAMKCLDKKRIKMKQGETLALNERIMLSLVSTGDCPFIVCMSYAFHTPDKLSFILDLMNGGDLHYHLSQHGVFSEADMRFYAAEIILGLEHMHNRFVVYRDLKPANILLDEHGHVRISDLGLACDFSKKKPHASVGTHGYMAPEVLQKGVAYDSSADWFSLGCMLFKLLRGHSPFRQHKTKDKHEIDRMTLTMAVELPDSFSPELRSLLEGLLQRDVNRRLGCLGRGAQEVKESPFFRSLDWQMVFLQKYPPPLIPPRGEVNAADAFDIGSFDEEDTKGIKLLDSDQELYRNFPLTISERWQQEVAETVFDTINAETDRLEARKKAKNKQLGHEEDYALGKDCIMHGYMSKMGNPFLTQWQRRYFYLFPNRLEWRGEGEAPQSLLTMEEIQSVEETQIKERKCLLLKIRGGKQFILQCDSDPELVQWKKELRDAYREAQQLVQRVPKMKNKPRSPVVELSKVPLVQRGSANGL

Take `CCOc1ccc(OCC)c(NC(=O)CCS(=O)(=O)c2ccc(C)cc2)c1`: the inhibition of aptamer binding was -1.15%.

For `COc1cc([N+](=O)[O-])cc([N+](=O)[O-])c1NC(=O)N1CCOCC1`, the inhibition of aptamer binding was 8.51%.

For `NC(=O)[C@H]1CC2(CC(c3cccc(NC(=O)[C@H]4CCC(=O)N4)c3)=NO2)CN1C(=O)c1ccccc1C(=O)c1ccccc1` (stereo not given in full), the inhibition of aptamer binding is -25.8%.

For the compound `CC(=O)c1ccc(N2CCN(C(=O)c3ccc4nc[nH]c4c3)CC2)cc1`, the inhibition of aptamer binding is -5.06%.

Turning to `COc1ccc(Cl)cc1NC(=O)CCS(=O)(=O)c1cc2c(cc1C)NC(=O)CO2`, the inhibition of aptamer binding was -12.2%.

Take `COc1ccccc1C(=O)N(Cc1ccc(C)o1)C1CCS(=O)(=O)C1` (stereo not given): the inhibition of aptamer binding was 10.1%.

For `Cc1ccc(S(=O)(=O)CC(=O)Nc2sc(C)c(C)c2C(N)=O)cc1`, the inhibition of aptamer binding was -39.3%.

On to `COc1cccc(OC)c1C(=O)Nc1ccc(Cc2ccncc2)cc1`, for which the inhibition of aptamer binding is -1.61%.

On to `CCOCCCNC(=O)c1ccc(CS(=O)(=O)c2cccc(C(F)(F)F)c2)o1`, for which the inhibition of aptamer binding is 8.74%.

As for `CC1CCN(C(=S)NC2CC3CCC2C3)CC1` (stereo not given), the inhibition of aptamer binding was -12.2%.

As to `O=C(NC1C2CC3CC(C2)CC1C3)c1ccc(N2CCNCC2)c([N+](=O)[O-])c1` (stereo not given), the inhibition of aptamer binding was -5.52%.

In the case of `O=C(C1CCCN(S(=O)(=O)c2ccc([N+](=O)[O-])cc2)C1)N1CCCCC1` (stereo not given), the inhibition of aptamer binding was -14.3%.

Turning to `Cc1nnc(SCC(=O)N2c3ccccc3C(C)(c3ccc(Cl)cc3)CC2(C)C)s1` (stereo not given), the inhibition of aptamer binding is 14.7%.

Consider `O=C(NCCCN1CCCCCC1)c1ccc(N2CCCC2=O)cc1`, for which the inhibition of aptamer binding is -112%.

For `CC1Sc2ccc(S(=O)(=O)CCC(=O)NCc3ccccc3Cl)cc2NC1=O` (stereo not given), the inhibition of aptamer binding is 2.07%.

On to `CCOCCc1c(O)nc(SCC(=O)NCc2ccco2)[nH]c1=O`, for which the inhibition of aptamer binding was -20.9%.

For the compound `CCOC(=O)C1=C(N)N(c2ccc(C)cc2)C2=C(C(=O)CCC2)C1c1cccs1` (stereo not given), the outcome was inactive.

Consider `CCC(C)(C(=O)NC1CCCCC1)N(C)C(=O)c1ccc2c(c1)OCO2` (stereo not given), for which the inhibition of aptamer binding was -12.4%.

Regarding `COCCn1c(N)c(NCc2ccccc2)c(=O)[nH]c1=O`, the inhibition of aptamer binding is -165%.

In the case of `O=C(CCS(=O)(=O)c1ccccc1)NC1CCCC1`, the inhibition of aptamer binding was 1.15%.

For `CCN1CCN(C(=O)N[C@@H](C(=O)N[C@@H]2C(=O)N3C(C(=O)O)=C(CSc4nnnn4C)CS[C@H]23)c2ccc(O)cc2)C(=O)C1=O`, the inhibition of aptamer binding is -21.6%.

For the compound `CN=C(Nc1cccc(S(=O)(=O)N2CCOCC2)c1)c1ccccc1`, the inhibition of aptamer binding was -13.4%.

With `COc1ccc(Cl)cc1NC(=O)CCS(=O)(=O)c1ccc(Br)cc1`, the inhibition of aptamer binding was 75.5% (active).

As to `O=[N+]([O-])c1ccccc1S(=O)(=O)Nc1cccc2cccnc12`, the inhibition of aptamer binding is 7.36%.

For `CCc1nn(CCCN2CCN(c3cccc(Cl)c3)CC2)c(=O)n1CCOc1ccccc1`, the inhibition of aptamer binding was 4.83%.
